Screening data: PubChem, several laboratories
Hits are enriched below; roughly 3.3% of the tested compounds scored in any of these assays.
p47phox inh – p47phox (human) inhibition. p47phox/p22phox peptide binding, fluorescence polarization, 2 h. hit rate 0.53% among 220,000. AID 1274. inhibition, % at 24.7 µM. P14598
Bim-Mcl-1 – disrupts Bim peptide binding to human Mcl-1; Q07820; Bead-based flow cytometry, Bim peptide-Mcl-1 binding; inhibition, % at 10 µM; hit rate 0.1% among 190,000; in the data active = inhibition above about 40%
Target sequence (Q07820 whole entry, looked up): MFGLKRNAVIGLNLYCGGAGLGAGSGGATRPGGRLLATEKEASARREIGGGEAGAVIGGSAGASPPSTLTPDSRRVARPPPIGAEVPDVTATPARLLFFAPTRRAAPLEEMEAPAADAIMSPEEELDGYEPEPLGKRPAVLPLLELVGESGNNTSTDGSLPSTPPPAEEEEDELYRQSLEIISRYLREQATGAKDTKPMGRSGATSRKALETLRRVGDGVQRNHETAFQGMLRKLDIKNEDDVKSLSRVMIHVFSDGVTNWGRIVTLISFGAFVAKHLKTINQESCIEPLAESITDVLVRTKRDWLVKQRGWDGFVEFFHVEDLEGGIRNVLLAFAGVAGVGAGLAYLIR
eIF4E-4G inh – blocks eIF4E binding to eIF4G | TR-FRET eIF4E-eIF4GI(517-606) binding, 2 h | inhibition, % at 21.7 µM | hit rate 0.37% among 220,000 | AID 782
Mcl1-Noxa inh – disrupts binding of human Mcl-1 to Noxa peptide; Q07820; TR-FRET Mcl-1/Noxa peptide binding, 2 h; inhibition, % at 21.7 µM; hit rate 1.5% among 220,000; AID 1022;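 active = compounds that cut the protein-peptide binding signal by more than 50% relative to plate controls in a single-dose test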;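 also: His-tagged Mcl-1 with rhodamine Noxa BH3 peptide and terbium anti-His antibody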
14-3-3 Bad PPI – disrupts binding of bovine 14-3-3 zeta to phospho-Bad peptide; TR-FRET 14-3-3zeta/Dy647-pBad peptide displacement, 1 h; inhibition, % at 21.7 µM; hit rate 0.71% among 220,000; AID 781;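 active = inhibition above about 70%, limit read from the data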
Target sequence (P63103 whole entry, looked up): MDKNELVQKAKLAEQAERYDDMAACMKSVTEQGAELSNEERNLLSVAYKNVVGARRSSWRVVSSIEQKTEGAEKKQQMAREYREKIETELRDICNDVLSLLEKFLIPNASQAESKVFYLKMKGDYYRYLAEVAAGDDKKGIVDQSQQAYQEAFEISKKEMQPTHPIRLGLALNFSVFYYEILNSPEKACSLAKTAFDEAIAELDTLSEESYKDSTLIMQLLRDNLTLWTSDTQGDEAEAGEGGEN
Mcl1 Bid PPI – Mcl-1/Bid interaction inhibition; hit rate 0.97% among 220,000; TR-FRET Mcl-1/Bid-Dy647 peptide binding, 1536-well; Q07820; inhibition, % at 21.7 µM;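 active = compounds that cut the binding signal by more than half at the single screening dose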;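 also: His-tagged Mcl-1 with europium anti-His antibody binding Bid BH3 peptide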
A number is an active result; i = inactive; nt = no result shown; [ ] = another dose, or the depositor's remark.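 The calls were made as follows, unless noted: active = inhibition above about 30% (limit read from the data); inactive = the rest.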

SMILES | p47phox inh | Bim-Mcl-1 | eIF4E-4G inh | Mcl1-Noxa inh | 14-3-3 Bad PPI | Mcl1 Bid PPI
CC(NC(=O)CN(C)Cc1cccs1)c1ccccc1 (centres undefined) | nt | i | i | i | i | i
COc1ccccc1N1CCN(C(=O)CCc2c[nH]c3ccccc23)CC1 | i | i | i | i | i | i
CCOC(=O)C1CCN(C(=O)Nc2ccc3c(c2)nc(C)n3C)CC1 | i | i | i | nt | i | i
CCCCCC/C(C)=C1/SC(=S)NC1=O | i | i | i | i | i | i
Cc1cc(-c2cc(C(=O)NCc3ccccc3)on2)nc(NC2CCCC2)n1 | i | nt | i | i | i | i
Cc1ccccc1Nc1nnc(SCC(=O)NCc2ccco2)s1 | i | i | i | 60.6 | i | i
Cc1cc(C)n2nc3nc(N4CCCCC4)nc(-c4ccco4)c3c2n1 | i | i | i | 66.5 | i | i
CC1OC(Oc2c(-c3cc(O)c(O)c(O)c3)oc3cc(O)cc(O)c3c2=O)C(O)C(O)C1O (centres undefined) | i | nt | i | i | i | i
CCOC(=O)C1CCN(Cc2ccccc2C(F)(F)F)CC1 | i | i | i | i | i | i
O=C(Nc1cc(Cl)ccn1)C1(c2ccccc2)CC1(Cl)Cl (centres undefined) | i | nt | i | i | i | i
Cc1ccc(NC(=O)c2noc3c2CCC3)cc1C | i | i | i | 54 | i | i
CCCCn1c(SCC(=O)NC(=O)NCc2ccco2)nc2cc(S(N)(=O)=O)ccc21 | i | i | i | 62.8 | i | i
COC(=O)COc1ccc(S(=O)(=O)Nc2ccc3c(c2)OCO3)cc1Cl | i | i | i | i | i | i
CC(C)(C)[C@H]1C=C(C(=O)N2CCN(Cc3ccc4c(c3)OCO4)CC2)O[C@@H](OCc2ccc(CO)cc2)C1 | i | i | i | i | i | i
O=C(NN1CCOCC1)c1cc(-c2ccc(Br)cc2)nc2ccccc12 | i | i | 58 | i | i | i
CC(=O)Nc1ccc(S(=O)(=O)NCCc2ccc(S(N)(=O)=O)cc2)cc1 | i | i | i | i | i | i
Cc1ncc(CO)c(/C=N/NC(=O)c2cc(O)c(O)c(O)c2)c1O | i | i | i | 67 | i | i
CCC(c1nnnn1CCc1ccccc1)N1CCN(C(=O)c2ccco2)CC1 (centres undefined) | i | i | i | i | 75 | i
CCCCC(c1nnnn1Cc1ccco1)N1CCN(C(=O)c2ccco2)CC1 (centres undefined) | i | i | i | i | 85 | i
CCN(CCNC(=O)C1CCCN(Cc2nc(-c3ccc(OC)cc3)oc2C)C1)c1ccccc1 (centres undefined) | i | i | i | i | 86 | i
CCCCN1C(=O)N(C)C2NC(=S)NC21 (centres undefined) | i | nt | i | i | i | i
O=C(COC(=O)c1c(F)cccc1F)Nc1ccc2[nH]c(=O)[nH]c2c1 | i | i | i | 72 | i | i
CCCCNC(=O)CCN1N=C(c2ccccc2)CCC1=O | i | i | i | i | i | i
O=Cc1ccc(OCC(=O)N2CCOCC2)cc1 | i | i | i | i | i | i
CC/C(C)=N/Oc1nc(C)cc(C)n1 | i | nt | i | i | i | i
SMILES | p47phox inh | Bim-Mcl-1 | eIF4E-4G inh | Mcl1-Noxa inh | 14-3-3 Bad PPI | Mcl1 Bid PPI
O=C(N/N=C/c1ccc(OC(=O)c2ccc3c(c2)OCO3)cc1)c1cncc(Br)c1 | i | i | i | i | 71.2 | i
COC(=O)CSc1nc(C)c(C)c(C)c1C(N)=O | i | i | i | i | i | 70.0
CC(=C/c1ccccc1)/C=C1/SC(N2CCOCC2)=NC1=O | i | i | i | i | i | 64
COc1ccc(N2CCC(CNC(=S)Nc3cccc(OC)c3)C2)cc1 (centres undefined) | i | i | i | 75 | i | i
C[C@@H](C(=O)Nc1nc2ccc(F)cc2s1)N1C(=O)C2CC=CCC2C1=O (some centres undefined) | i | i | i | i | i | 95
C=CCn1c(N2CCN(c3ccc(OC)cc3)CC2)nc2c1c(=O)[nH]c(=O)n2C | i | i | i | i | i | i
COC(=O)c1ccc2c(c1)NC(=O)C1CCCN21 (centres undefined) | i | i | i | 64.3 | i | i
CNS(=O)(=O)c1cccc(C(=O)OCC(=O)Nc2ccc(OC)cc2[N+](=O)[O-])c1 | i | i | i | i | i | i
CCOC(=O)c1cc(C#N)c(SCC(=O)OC)[nH]c1=O | i | nt | i | i | i | 71.7
Cc1ccc(C(=O)NC2(C(F)(F)F)N=C3SCCN3C2=O)cc1 (centres undefined) | i | i | i | i | 74 | i
Cc1ccc(Nc2nc(Oc3ccc(=O)[nH]n3)nc(N(C)C)n2)cc1 | i | i | 73.8 | i | i | i
Cc1ccc(SCc2cc(=O)[nH]c(/N=C(\N)Nc3ccc(C)c(C)c3)n2)cc1 | i | i | 49[fluorescence artefact?] | i | i | i
Cc1cc(C)n(CCN(C)c2nc3nonc3nc2NC2CC2)n1 | i | i | i | i | i | i
CCn1c2ccccc2c2cc(/C=N/NC(=O)c3cc(O)cc(O)c3)ccc21 | i | i | i | 63.5 | i | i
Cc1ccc2c(c1)/C(=C/c1ccco1)C(=O)N2 | i | i | i | i | i | i
C#CCn1c(=O)cc(C)c2ccccc21 | i | i | i | i | i | i
O=C(Nc1ccc(OC(F)(F)F)cc1)c1ccc(S(=O)(=O)N2CCOCC2)o1 | i | nt | i | i | i | i
O=C(CC1CCCCC1)NCC1CCCO1 (centres undefined) | i | i | 38.4 | i | i | i
O=C(NNC(=O)c1ccccc1Cl)c1ccccc1Cl | i | nt | i | i | i | 95
COc1cc(/C=C2/C(=O)c3cccc([N+](=O)[O-])c3C2=O)c(Br)cc1O | i | i | i | 88.2 | i | i
COc1ccc(-c2cc(C(F)F)n3ncc(C(=O)Nc4cccc(S(=O)(=O)N5CCOCC5)c4)c3n2)cc1 | i | i | i | i | i | i
Cc1ccc(C)c(NS(=O)(=O)c2ccc3[nH]c(=O)oc3c2)c1 | i | i | i | 58.8 | i | i
O=C(CSc1nc(-c2ccccc2)cs1)NC(=O)NCc1ccco1 | i | i | i | i | i | i
CCN1CCN(C(=S)NC(C)c2ccccc2)CC1 (centres undefined) | i | i | i | i | i | i
C=C(C)C(=O)Nc1cccc(C2=NOC3(C2)C[C@H](C(N)=O)N(C(=O)CC)C3)c1 (some centres undefined) | i | nt | i | 69 | i | i
Cc1ccc(S(=O)(=O)Nc2ccc(N=Nc3ccc(O)cc3)cc2)cc1 | i | i | i | 53 | i | i
CN1CCN(C(=S)NC(=O)c2ccc(Cl)cc2)CC1 | i | i | i | 68 | i | i
